# Source: PubChem BioAssay AID602329 (Broad Institute, 2012)
# The whole screen tested about 360,000 compounds, of which about 510 (0.14%) were called active.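 How the source made its calls: active means mean normalized replicate activity at least 40 and at least half of replicates scoring 40 or more; inconclusive means only one of the two criteria met; inactive means mean below 40 and under half of replicates reaching 40.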 The full list was thinned out, with actives kept by preference.
# Biological target: DNA repair and recombination protein RAD54-like (Homo sapiens) (UniProt Q92698)
# Sequence (Q92698 whole entry, looked up): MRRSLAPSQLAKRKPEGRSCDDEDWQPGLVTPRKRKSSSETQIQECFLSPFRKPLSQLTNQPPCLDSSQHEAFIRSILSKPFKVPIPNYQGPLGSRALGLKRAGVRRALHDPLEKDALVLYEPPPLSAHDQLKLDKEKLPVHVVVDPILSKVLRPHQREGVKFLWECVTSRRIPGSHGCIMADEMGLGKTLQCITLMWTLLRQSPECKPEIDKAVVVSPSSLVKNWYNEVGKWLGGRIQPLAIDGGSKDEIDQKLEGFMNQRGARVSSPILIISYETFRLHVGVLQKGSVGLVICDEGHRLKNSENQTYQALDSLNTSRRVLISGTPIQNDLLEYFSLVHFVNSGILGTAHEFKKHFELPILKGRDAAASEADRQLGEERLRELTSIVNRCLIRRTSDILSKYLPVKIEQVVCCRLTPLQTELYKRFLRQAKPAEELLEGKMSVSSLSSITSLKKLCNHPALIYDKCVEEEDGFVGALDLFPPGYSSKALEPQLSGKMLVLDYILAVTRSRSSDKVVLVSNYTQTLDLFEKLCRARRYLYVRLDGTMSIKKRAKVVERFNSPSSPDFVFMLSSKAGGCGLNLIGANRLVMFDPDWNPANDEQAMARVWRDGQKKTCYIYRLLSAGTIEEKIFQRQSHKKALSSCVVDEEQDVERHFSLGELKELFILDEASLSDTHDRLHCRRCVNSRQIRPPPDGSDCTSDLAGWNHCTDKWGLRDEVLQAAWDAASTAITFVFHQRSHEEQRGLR
# Test: RAD54 Holliday junction migration blockers – biochemical, fluorescence, single point, primary screen (AID 602329);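 further: 0% = median of neutral control wells and 100% = median of positive control wells; inhibitors cause a drop in the FAM fluorescence signal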
# Details: RAD54 Holliday junction branch migration, FAM/BHQ fluorescence; at 10.4 µM; hits give high values
row,SMILES,inhibition
1,C[C@@H](O)C#Cc1ccc([C@H]2[C@H](CO)N3CCCCN(C(=O)c4ccc5c(c4)OCO5)C[C@@H]23)cc1,1.48% (inactive)
2,O=C([C@H]1[C@H](CO)[C@H]2Cn3c(ccc(C4=CCCCC4)c3=O)[C@@H]1N2)N1CCCCC1,-7.2% (inactive)
3,COc1cccc(-c2ccc3n(c2=O)C[C@@H]2[C@@H](CO)[C@H](C(=O)N4CCCCC4)N[C@H]32)c1,-5.16% (inactive)
4,CCC(=O)N1C[C@H](C)[C@H](OC)CN(C)C(=O)c2ccc(NC(=O)Nc3ccccc3)cc2OC[C@H]1C,-3.3% (inactive)
5,COC(=O)[C@@H]1[C@@H](CO)[C@@H]2Cn3c(ccc(-c4ccccc4)c3=O)[C@@H]2N1C(=O)C1CC1,-7.82% (inactive)
6,COc1ccc(-c2ccc3c(c2)[C@H]2[C@H](CCN2C(=O)c2ccc4c(c2)OCO4)[C@@H](CO)N3)cc1,-2.22% (inactive)
7,CCOCCCNC(=O)c1cc2c(=O)n3ccccc3nc2s1,10.2% (inactive)
8,CCNC(=O)C[C@@H]1CC[C@@H]2[C@@H](COc3ccc(NC(=O)c4cccc(C(F)(F)F)c4)cc3C(=O)N2C)O1,7.26% (inactive)
9,CO[C@@H]1CN(C)C(=O)c2cc(NC(=O)C3CCOCC3)ccc2OC[C@@H](C)NC[C@@H]1C,8.52% (inactive)
10,CN1c2ccc(-c3cccc(C#N)c3)cc2[C@@H]2[C@@H](CCN2C(=O)NC2CCCCC2)[C@@H]1CO,-3.76% (inactive)
11,CO[C@H]1CN(C)C(=O)c2cc(NC(=O)C3CCC3)ccc2OC[C@H](C)N(Cc2nccs2)C[C@H]1C,2.2% (inactive)
12,CCC(=O)N1C[C@@H](C)[C@H](OC)CN(C)C(=O)c2ccc(NC(=O)c3cc(C)on3)cc2OC[C@H]1C,-6.97% (inactive)
13,O=C1CCN(CCCc2ccccc2)CCN1CCO,-1.44% (inactive)
14,CO[C@@H](CN(C)S(=O)(=O)c1cccc(Cl)c1)[C@H](C)CN([C@H](C)CO)S(=O)(=O)c1cccc(Cl)c1,1.71% (inactive)
15,COCC(=O)Nc1ccc2c(c1)C(=O)N(C)C[C@@H](OC)[C@H](C)CN(C(=O)CC1CC1)[C@H](C)CO2,3.23% (inactive)
16,COc1ccccc1C(=O)N1C[C@H]2[C@@H](c3ccccc31)[C@H](CO)N2C(=O)C1CC1,-5.07% (inactive)
17,CCCCCn1c(=O)c(C(=O)OCC)c(Cl)c2ccccc21,0.614% (inactive)
18,C/C=C/c1ccc2c(c1)O[C@H](CN(C)C(=O)CN(C)C)[C@H](C)CN([C@@H](C)CO)S2(=O)=O,-12.5% (inactive)
19,CC(=O)N1[C@@H]2Cn3c(ccc(C4=CCCC4)c3=O)[C@H]1[C@@H](C(=O)NC1CCC1)[C@@H]2CO,7.46% (inactive)
20,CO[C@@H]1CN(C)C(=O)c2cc(NS(=O)(=O)c3ccc(Cl)cc3)ccc2OC[C@H](C)NC[C@@H]1C,-8.54% (inactive)
21,COc1ccc(/C=C(\NC(=O)c2ccccc2)C(=O)NCCN2CCOCC2)cc1OC,-3.48% (inactive)
22,CO[C@@H]1CN(C)C(=O)c2cc(NC(=O)C3CCCC3)ccc2OC[C@@H](C)N(Cc2ccc(F)cc2)C[C@H]1C,-4.74% (inactive)
23,CC(=O)N(C)C[C@@H]1Oc2ncc(-c3ccccc3F)cc2C(=O)N([C@H](C)CO)C[C@@H]1C,-1.78% (inactive)
24,COc1cccc(NC(=O)Nc2ccc3c(c2)C(=O)N(C)C[C@@H](OC)[C@H](C)CN(CC2CC2)[C@H](C)CO3)c1,8.71% (inactive)
25,CCCNC(=O)N(C)C[C@H]1Oc2ncc(-c3ccc(C(=O)N(C)C)cc3)cc2C(=O)N([C@@H](C)CO)C[C@@H]1C,-0.543% (inactive)
26,CC(=O)N(C)C[C@@H]1Oc2cc(C#Cc3ccccc3F)ccc2S(=O)(=O)N([C@@H](C)CO)C[C@@H]1C,-0.527% (inactive)

row,SMILES,inhibition
1,Cc1nc2ccccc2c2oc(C(=O)NCCCN3CCC(C)CC3)cc12,55.2% (active)
2,COc1ccc(NC(=O)Nc2ccc3c(c2)CC(=O)N([C@@H](C)CO)C[C@H](C)[C@@H](CN(C)CC2CCCCC2)O3)cc1,3.95% (inactive)
3,CO[C@@H]1CN(C)C(=O)c2ccc(NS(C)(=O)=O)cc2OC[C@H](C)NC[C@H]1C,0.663% (inactive)
4,CCCNC(=O)C[C@@H]1CC[C@H]2[C@@H](COC[C@@H](O)CN2Cc2ccccc2F)O1,6.11% (inactive)
5,CC(C)NC(=O)Nc1ccc2c(c1)C(=O)N([C@@H](C)CO)C[C@@H](C)[C@H](CN(C)C(=O)NC1CCCCC1)O2,-6.48% (inactive)
6,Cc1cccn2c(=O)c3cc(C#N)c(=O)n(CCCN4CCOCC4)c3nc12,56.4% (active)
7,O=C(N[C@H]1CC[C@@H](CCNS(=O)(=O)c2cccc(Cl)c2)O[C@@H]1CO)c1ccncc1,-2.66% (inactive)
8,C[C@@H]1CN([C@H](C)CO)C(=O)c2cccc(NC(=O)Nc3ccc4c(c3)OCO4)c2O[C@@H]1CN(C)Cc1ccccc1,-7.8% (inactive)
9,COCCCn1c(C(=O)NC2CCCCC2)cc2c(=O)n3cccc(C)c3nc21,-1.16% (inactive)
10,COc1ccc(C(=O)Nc2ccc3c(c2)OC[C@H](C)N(C(C)=O)C[C@@H](C)[C@H](OC)CN(C)C3=O)cc1,-4.9% (inactive)
11,C[C@H]1CN([C@@H](C)CO)C(=O)c2cc(C#CC3CCCC3)cnc2O[C@@H]1CN(C)C(=O)Cc1ccccn1,3.4% (inactive)
12,CNC(=O)C[C@H]1CC[C@H]2[C@@H](COc3ccc(NC(=O)c4cccc(OC)c4)cc3C(=O)N2C)O1,7.1% (inactive)
13,N#C[C@@H]1[C@H](c2ccc(C#CC3CCCCC3)cc2)[C@@H](CO)N1S(=O)(=O)c1ccccc1,1.51% (inactive)
14,Cc1ccc(S(=O)(=O)N(C)C[C@H]2Oc3ccc(NC(=O)C4CC4)cc3C(=O)N([C@H](C)CO)C[C@H]2C)cc1,8.82% (inactive)
15,CCN(CC)CCn1c2ccc(Cl)cc2c2nc(C)sc21,63.6% (active)
16,C[C@H](CO)N1C[C@H](C)[C@H](CN(C)C(=O)Nc2ccccc2)Oc2c(NC(=O)Nc3ccc(C(F)(F)F)cc3)cccc2C1=O,0.373% (inactive)
17,CO[C@@H]1CN(C)C(=O)c2ccc(NC(=O)C3CCCC3)cc2OC[C@H](C)NC[C@@H]1C,4.25% (inactive)
18,O=C(Cc1ccncc1)NCC[C@H]1CC[C@H](NC(=O)Nc2cccc(F)c2)[C@H](CO)O1,-5.21% (inactive)
19,O=C(C[C@H]1CC[C@H]2[C@@H](COC[C@H](O)CN2C(=O)c2ccncc2)O1)NCc1cc(F)cc(F)c1,1.6% (inactive)
20,COc1ccc(S(=O)(=O)N(C)C[C@@H]2OCCCC[C@@H](C)Oc3ccc(NC(=O)CCCN(C)C)cc3C(=O)N([C@@H](C)CO)C[C@@H]2C)cc1,-3.63% (inactive)
21,O=C(NCCN1CCN(Cc2ccccc2)CC1)c1cc2c(=O)[nH]c3ccccc3c2s1,-0.046% (inactive)
22,O=C(C1CCC1)N1CC[C@H]2[C@H](CO)Nc3ccc(-c4cccc(F)c4)cc3[C@H]21,2.5% (inactive)
23,C/C=C/c1cnc2c(c1)C(=O)N([C@@H](C)CO)C[C@H](C)[C@H](CN(C)C(=O)CN1CCOCC1)O2,2.37% (inactive)
24,Cc1ccc2[nH]c(=O)c(CC(=O)O)c(-c3ccccc3)c2c1,-1.43% (inactive)
25,C[C@@H]1CN([C@H](C)CO)C(=O)c2cccc(NS(=O)(=O)c3ccc(F)cc3)c2O[C@@H]1CN(C)S(=O)(=O)c1ccccc1,2.48% (inactive)
